Assay results from article PMC12136788.
In all, about 5,800 sequences were measured (“enrichment r”: median about 0.68, highest 2% from about 11 on). Not all results are given here.

T1: UNK ZnF1-6 (called full-length) (human, UniProt Q9C0B0 30-357)
T1 sequence: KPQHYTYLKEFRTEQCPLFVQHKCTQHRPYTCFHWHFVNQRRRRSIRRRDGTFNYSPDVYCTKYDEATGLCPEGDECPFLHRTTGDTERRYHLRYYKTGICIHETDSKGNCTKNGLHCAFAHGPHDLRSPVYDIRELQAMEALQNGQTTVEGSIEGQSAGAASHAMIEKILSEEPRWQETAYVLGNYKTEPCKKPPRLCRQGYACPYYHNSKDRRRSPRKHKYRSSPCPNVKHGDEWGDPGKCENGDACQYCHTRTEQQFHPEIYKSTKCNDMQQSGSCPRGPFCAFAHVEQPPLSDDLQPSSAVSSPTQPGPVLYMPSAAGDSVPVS

B1: chr1:212100457:212100572:+|CDS|ENSG00000143476|unk|FALSE|unique (ssRNA)
RNA: GGGAGUUCUACAGUCCGACGAUCAGAAGAGGCUCUGUCUCCUCCGUCUCUCCCAAGCCACCUUCAUCUUUCAAGAUGUCGAUUAGAAACUGGGUGACCCGAACACCUUCCUCAUCACCACCCAUCACUCCACCUGCUUCGGAGCAACAGAGGAUUGAGCAUCA
B2: chr20:63196482:63196583:-|3pUTR|ENSG00000149658|msi1|total|mutant (ssRNA)
RNA: GGGAGUUCUACAGUCCGACGAUCUGAUUUUUGCCCAGAUGGAUCUGCAUUUAUUUGUACUUUUUCUAUGUAUUAUAAUCCUGCCGAAGUCACUAAUAAAGGAGUAUUUUUUUUGUCAGCUUAUCAAUCAGACUGAUCUAAUGUCAACAGAGGAUUGAGCAUCA
B3: chr16:55506527:55506628:+|3pUTR|ENSG00000087245|msi1|FALSE|unique (ssRNA)
RNA: GGGAGUUCUACAGUCCGACGAUCUAUCAGUUUUAAUGCUACUACUAACAAUGAACAGUAACAAUAAUAUCCCCCUCAAUUAAUAGAGUGCUUUCUAUGUGCAAGGCACUUUUCACGUGUCACCUAUUUUAACCUUUCCAACCACAACAGAGGAUUGAGCAUCA
B4: ENSG00000107863:be:win_4351|CDS|ENSG00000107863|bound_else_gene|NA|bound_elsewhere_windowed (ssRNA)
RNA: GGGAGUUCUACAGUCCGACGAUCCACAAUGAUACUAAAGAGGAGUCCAAAAAAGAAAGUGAGACACUGGGCAGAAAACAGAAGAUCAUCAUUGCCAAAGAAAACAGCACUAGGAAAGACCCCAGCACGACAAAAGAUGAAAAGCAACAGAGGAUUGAGCAUCA
B5: chr13:42886387:42888493:-|three_prime_utr|ENSG00000133106|control|control|control (ssRNA)
RNA: GGGAGUUCUACAGUCCGACGAUCCAUAUUUAAUCUCUACUGCCAGGGAAAUGCUACAUUAUUUUUCUAAUUGGAAGUAUAAUUAGAGUGAUGUUGGUAGGGUAGAAAAAGAGGGAGUCACUUGAUGCUUUCAGGUUAAUCAGACAACAGAGGAUUGAGCAUCA
B6: chr4:143221337:143221438:+|3pUTR|ENSG00000170185|unk|FALSE|unique (ssRNA)
RNA: GGGAGUUCUACAGUCCGACGAUCUUGAAAGGUAAUAGAUUUUCCAGAAGUAAAAUCUGAUGGUUCUAAAUCAAUCAAUGUGAUAGUUCAUUUUUAACUCUUAGAAGAAUUCAGAGGAAAUUAACCCAGCUAAGUAAAAAAUCUCAACAGAGGAUUGAGCAUCA
B7: chr1:46316673:46316776:+|3pUTR|ENSG00000173660|unk|FALSE|unique (ssRNA)
RNA: GGGAGUUCUACAGUCCGACGAUCUGUUUCUUAUUUGUGUAACUGUAAGUUCACAUGAACCUCAUGGGUUUGGCUUAGGCUGGUAGCUUCUAUGUAAUUCGCAAUGAUUCCAUCUAAAUAAAAGUUCUAUGAUCUGCAAACCUGCAACAGAGGAUUGAGCAUCA
B8: chrX:53645320:53645442:-|CDS|ENSG00000086758|unk|FALSE|unique (ssRNA)
RNA: GGGAGUUCUACAGUCCGACGAUCUUAUUGGCUUCCUCUGAUAUGCAAGUGGUGCUGGCAGUCCUCAAUCUCCUAUAUGUAUUUAGCAAAAGAUCAAACUACAUCACUCGUCUGGGAUCUGACAAGAGGACCCCGCUGCUAACUCAACAGAGGAUUGAGCAUCA
B9: chrX:101412715:101412817:+|CDS|ENSG00000126945|unk|total|mutant (ssRNA)
RNA: GGGAGUUCUACAGUCCGACGAUCGGGUAUGGAGGCUAUGAUGACUAUGGUGGCUAUAAUGAUGGAUAUGGCUUUGGGUCUGACCGAUUUGGAAGAGACCUCAAUUACUGUUUUUCAGGAAUGUCUGAUCACCGAUACGGAGAUCAACAGAGGAUUGAGCAUCA
B10: chr7:100033925:100034026:+|CDS|ENSG00000106261|msi1|total|mutant (ssRNA)
RNA: GGGAGUUCUACAGUCCGACGAUCCAGAGCUCGGACCUCACCAAGCAUCAGAGAAUUCACACGGGGGAGAAACCCUAUGAAUGCCGUGAAUGUGGAAAAGCUUUCAACCGAAACUCAUACCUGAUUUUGCAUCGGAGAAUUCACCAACAGAGGAUUGAGCAUCA
B11: chr12:123761472:123761573:+|3pUTR|ENSG00000185344|unk|total|mutant (ssRNA)
RNA: GGGAGUUCUACAGUCCGACGAUCAAUAAGGCAGUUUGAACGAACAGUCUUCCCACAGUCAGGCCAUUUUUGCUGAUUUGGUUCCGAAUUUUCAGAAAUACUCCGUACACUCCACCUGUUCUUUGAUGGGAAUAUCUAAGAAGGCAACAGAGGAUUGAGCAUCA
B12: chr20:2117184:2117286:+|CDS|ENSG00000125834|unk|FALSE|unique (ssRNA)
RNA: GGGAGUUCUACAGUCCGACGAUCGCUCCUGGGGACCUACAUUAAACAGGGGACUGAGAUCGUCCCUGUUGGUGAGGCGCUGCUAGAAAACCCAAAGAUGGAGUUGCACAUCCCCCAAAAACGCAGGACUUCCAUGUCUGAGGGCAACAGAGGAUUGAGCAUCA
B13: chr6:106663037:106663138:+|CDS|ENSG00000130348|msi1|FALSE|unique (ssRNA)
RNA: GGGAGUUCUACAGUCCGACGAUCAGCACAGAAAGUGAGACGCCUCAUUGCUAAUGACUUUGUAAAUGCUUUUAACUCUGGAGUAGAUGUCUUGCUAACUCCCACCACCUUGAGUGAGGCAGUACCAUACUUGGAGUUCAUCAACAACAGAGGAUUGAGCAUCA
B14: ENSG00000070961:be:win_1|CDS|ENSG00000070961|bound_else_gene|NA|bound_elsewhere_windowed (ssRNA)
RNA: GGGAGUUCUACAGUCCGACGAUCAUGGGCGACAUGGCAAACAACUCAGUUGCUUACAGUGGUGUGAAAAACUCUUUGAAGGAAGCUAAUCAUGAUGGAGACUUUGGAAUUACGCUCGCAGAGCUGCGGGCUCUCAUGGAGCUCCAACAGAGGAUUGAGCAUCA
B15: chr3:185917260:185917361:-|3pUTR|ENSG00000136527|msi1|FALSE|unique (ssRNA)
RNA: GGGAGUUCUACAGUCCGACGAUCUGGCAAAAAGCAACAAUAAACAGUUUGAUUUUUACUUUUCUUUCUAACAUAUCAAUGCUUAGCAGAACUAUUCAGAUUGUCAGUAGUAAAUUUAAAGACAAAUGCCCGUUUUCCUCCAGUCAACAGAGGAUUGAGCAUCA
B16: chr8:17299120:17299221:-|3pUTR|ENSG00000003987|unk|total|mutant (ssRNA)
RNA: GGGAGUUCUACAGUCCGACGAUCUCCUCAUUAUUUAAAAAUGCUAAACCUUGUAUCUCACUUUUUCUCUAACACUGAUUUAACCGCUAACGAGGCCGAAGCAACAUUCAUUCUCCUGGUCUUACAUAUGAAUUUAAGUAUCAGCAACAGAGGAUUGAGCAUCA
B17: chr12:21491601:21491717:-|CDS|ENSG00000004700|unk|FALSE|unique (ssRNA)
RNA: GGGAGUUCUACAGUCCGACGAUCGCUGCCUCCCAUAGCUCUAACUGAGGAACUGGAUUCUAUAACCAGUGAGCUACAUGCAGUAGAAAUUCAAAUUCAAGAACUUACGGAAAGGCAACAAGAGCUUAUUCAGAAAAAAAAAGUCAACAGAGGAUUGAGCAUCA
B18: chr9:130903550:130903651:-|3pUTR|ENSG00000130720|msi1|total|mutant (ssRNA)
RNA: GGGAGUUCUACAGUCCGACGAUCAAAUACCCGGCAUUAUGGGGACAGAGAGCAGGGGGCAGACAGCACCCCUGGAGUCCUCCCCGCAGAUCGUGGGGAACGUCAGGUCUCUCUGAGGUCAGGUCUGAGGCCAGUAUCCUCCAGCAACAGAGGAUUGAGCAUCA
B19: chr1:113590523:113590624:+|CDS|ENSG00000081026|unk|FALSE|unique (ssRNA)
RNA: GGGAGUUCUACAGUCCGACGAUCUCAUCUGACUGGAUGAAGACUGUUCCAAGUUACAACCAAACAAAUAGCUCCAUGGACUUUAGAAAUUAUAUGAUGAGAGAUGAGACUCUGGAACCACUGCCCAAAAACUGGGAAAUGGCCCAACAGAGGAUUGAGCAUCA
B20: chr4:127885990:127886091:+|CDS|ENSG00000142731|msi1|FALSE|unique (ssRNA)
RNA: GGGAGUUCUACAGUCCGACGAUCAUUACUUAUCGGGAGACCACCCUUCGACACUGACACAGUCAAGAACACAUUAAAUAAAGUAGUAUUGGCAGAUUAUGAAAUGCCAUCUUUUUUGUCAAUAGAGGCCAAGGACCUUAUUCACAACAGAGGAUUGAGCAUCA
B21: chr8:23842656:23842757:-|3pUTR|ENSG00000159167|msi1|total|mutant (ssRNA)
RNA: GGGAGUUCUACAGUCCGACGAUCCCCCAAACUUAUGGACACUGCCUCCGCCUCUUGGAAAUCAGGCCGACCAUAUUCUAAGUCCGACUCUUCCCCUCCCUCCCACACUUCCCACCCCCAGGCAAGGCUGACUUCUCUGAAUCACAACAGAGGAUUGAGCAUCA
B22: ENSG00000070961:be:win_3851|3pUTR|ENSG00000070961|bound_else_gene|NA|bound_elsewhere_windowed (ssRNA)
RNA: GGGAGUUCUACAGUCCGACGAUCUUUUUGGGGGGUGGGAGAAAUGAACUGACAGAUAAACAGUAACUCAGCGUAAGUGACCUGUGGAUCAUCAGUAGUACCCAAGCAUGGUCCUGAACAGUGUAUUAGCAGAGCUUUAGUUUACAACAGAGGAUUGAGCAUCA

Molecular target: T1, UNK ZnF1-6 (called full-length)
Experiment: nsRBNS (natural sequence RNA bind-n-seq); RBNS binding buffer (assumed for nsRBNS): 25 mM Tris pH 7.5, 150 mM KCl, 3 mM MgCl2, 0.01% Triton X-100, 500 ug/ml BSA, 20 U/ml SUPERase-In, 4 C; UNK is unkempt and MSI1 is Musashi-1; names of the RNAs are library labels; protein concentration not given here; high values mean tight binding

| Binder | binding signal |
| --- | --- |
| B1 | 0.772 enrichment R |
| B2 | 0.665 enrichment R |
| B3 | 0.763 enrichment R |
| B4 | 0.687 enrichment R |
| B5 | 0.481 enrichment R |
| B6 | 0.783 enrichment R |
| B7 | 0.574 enrichment R |
| B8 | 0.899 enrichment R |
| B9 | 0.671 enrichment R |
| B10 | 0.595 enrichment R |
| B11 | 0.271 enrichment R |
| B12 | 1.08 enrichment R |
| B13 | 0.484 enrichment R |
| B14 | 0.508 enrichment R |
| B15 | 0.751 enrichment R |
| B16 | 0.98 enrichment R |
| B17 | 0.594 enrichment R |
| B18 | 0.72 enrichment R |
| B19 | 1.15 enrichment R |
| B20 | 1.26 enrichment R |
| B21 | 1.07 enrichment R |
| B22 | 1.18 enrichment R |
